TIM10 inh: growth inhibitors of TIM10 yeast strain; S. cerevisiae TIM10 strain growth, BacTiter-Glo luminescence, 24 h; inhibition, % at 10 µM; 330,000 tested, 1.4% active; AID 463195;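 active means inhibition of 40% or more at the single tested concentration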;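 further: wild-type TIM10 isogenic control strain grown at permissive 25 °C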
NLRP3 yeast inh: inhibitors of NALP3 inflammasome in yeast; inhibition, % at 10 µM; Yeast reconstituted NLRP3/ASC/caspase-1, beta-gal luminescence, 24 h; 330,000 tested, 0.39% active;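 active means inhibition of 50% or more; inactive means inhibition below 50%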
tim23-1 inh: growth inhibitors of tim23-1 mutant yeast; inhibition, % at 20 µM; S. cerevisiae tim23-1 growth, BacTiter-Glo luminescence, 24 h; 330,000 tested, 1.3% active; AID 463212;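 active means growth inhibition of the mutant yeast at or above 50%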;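 further: temperature-sensitive mutant grown at 25 °C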
tim10-1 inh: tim10-1 yeast growth inhibition. S. cerevisiae tim10-1 ts strain growth, BacTiter-Glo, 24 h. inhibition, % at 20 µM. 330,000 tested, 2.2% active;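 active means inhibition of at least 40%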;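 further: mutant grown at 25 °C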
Yeast superoxide: lowers age-related superoxide in aged yeast cells. S. cerevisiae aged cells, superoxide DHE fluorescence; hits give low values. AID 2690. superoxide response (% of plate mean), % at 10 µM. 330,000 tested, 0.18% active;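 active means superoxide response under a set limit, about three screen SD below normal, cut at about 65% in these data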;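 further: yeast aged for seven days with compound at 30 °C before DHE staining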
tim10-1 confirm: confirmation of tim10-1 mutant yeast growth inhibitors; shares compounds with tim10-1 inh; S. cerevisiae tim10-1 ts strain growth, BacTiter-Glo, 24 h; inhibition, % at 20 µM; 7,400 tested, 56% active;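 active means inhibition of yeast growth at or above a set limit in either of two repeat tests at 20 µM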;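 further: tim10-1 mutant grown at permissive 25 °C to find synthetic lethal compounds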
tim10 confirm: TIM10 yeast growth inhibition, confirmed | shares compounds with TIM10 inh | 4,600 tested, 63% active | inhibition, % at 10 µM | S. cerevisiae tim10 strain growth, BacTiter-Glo luminescence, 24 h;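 active means inhibition of yeast growth at or above a set limit in either of two replicates at 10 µM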; further: this counterscreen used the strain with wild-type TIM10
Each line names hits and unclear results; the compound was inactive in the other large screens (follow-up assays come after a bar, where shown). In the library only some 3.8% were active in any assay of this set; here they are far more common.

CC1=C(C(=O)Nc2ccccc2C)C(c2ccc(C)o2)N2C(=O)CSC2=N1 (configuration not stated)	none
O=C1c2cccc3c([N+](=O)[O-])ccc(c23)C(=O)N1c1nccs1	TIM10 inh 69, tim10-1 inh 84 | tim10-1 confirm 73 | tim10 confirm 96
Cc1ccc(NC(=O)CN2CCCN(S(=O)(=O)c3ccc(Br)s3)CC2)cc1	TIM10 inh 42, tim10-1 inh 44 | tim10-1 confirm 32 | tim10 confirm inactive
O=C(N/N=C/c1c[nH]c2ccccc12)c1sc2ccccc2c1Cl	none
Nc1ccc(NC(=O)c2cccs2)cc1	none
Cc1onc(-c2ccccc2)c1C(=O)NC(=S)Nc1sc2c(c1C#N)CCCC2	TIM10 inh 54, tim10-1 inh 42 | tim10-1 confirm inactive | tim10 confirm 33
O=C(CCNC(=O)c1ccccc1Cl)Nc1ccc(Cl)c(C(F)(F)F)c1	none
CCC(C(=O)N(C(C)C)C(C)C)c1ccccc1 (configuration not stated)	none
C/C(=N\N=C1\NC(=O)C(CC(=O)Nc2ccc(C)c(Cl)c2)S1)C(C)(C)C (configuration not stated)	TIM10 inh 44, tim10-1 inh 52 | tim10-1 confirm 32 | tim10 confirm inactive
O=C(Nc1ncc2c(n1)-c1ccccc1CC2)c1cccc(Cl)c1	TIM10 inh 44, tim10-1 inh 49 | tim10-1 confirm 43 | tim10 confirm inactive
CCOC(=O)c1sc(Nc2ccc(C)cc2C)nc1C	TIM10 inh 63, tim10-1 inh 48 | tim10-1 confirm inactive | tim10 confirm 40
COc1cc(NC(=S)N2CCN(C(=O)C3CCCO3)CC2)c(OC)cc1Cl (configuration not stated)	none
C=CCN(CC=C)S(=O)(=O)c1ccc(NC(=O)COc2ccccc2OC)cc1	TIM10 inh 42, tim10-1 inh 45 | tim10-1 confirm 32 | tim10 confirm inactive
Cc1cccc(NC(=O)CNC(=O)c2cccc(-n3cccc3)c2)c1C	none
CCOc1ccc(-c2nnc3ccc(SC(C)C)nn23)cc1	TIM10 inh 42, tim10-1 inh 48 | tim10-1 confirm 45 | tim10 confirm 51
c1csc(-c2nn3c(C4COc5ccccc5O4)nnc3s2)c1 (configuration not stated)	none
CC1CCCC(NC(=O)NC(=O)CCl)C1C (configuration not stated)	none
COc1ccc(C2=NN(C(=O)COC(=O)c3ccc(S(C)(=O)=O)c([N+](=O)[O-])c3)C(c3ccco3)C2)cc1 (configuration not stated)	none
CCN(CC(=O)Nc1cc(C)nn1-c1nc(C)cc(C)n1)Cc1ccccc1	TIM10 inh 44, tim10-1 inh 44 | tim10-1 confirm inactive | tim10 confirm inactive
CC(=O)CCSc1nnc(-c2cccc(S(=O)(=O)N3CCOCC3)c2)o1	none
COc1ccc(NC(=O)CSc2ccc([N+](=O)[O-])cc2)cc1S(=O)(=O)N1CCOCC1	none
O=C(COc1ccccc1F)Nc1ccc(S(=O)(=O)NCc2ccco2)cc1	TIM10 inh 40, tim10-1 inh 46 | tim10-1 confirm 33 | tim10 confirm inactive
O=C(NC12CC3CC(CC(C3)C1)C2)c1ccc(Br)o1	none
CC(NC(=O)Nc1ccc([N+](=O)[O-])cc1)C(c1cccs1)N1CCCC1 (configuration not stated)	none
COc1cc2c(cc1NC(=O)COc1ccccc1OC)oc1ccccc12	none
O=C(CSCC(=O)OCn1nnc2ccccc2c1=O)Nc1ccc(Cl)cc1	TIM10 inh 51, tim10-1 inh 62 | tim10-1 confirm 55 | tim10 confirm inactive
N#CC1=C(N)Oc2cc(N)ccc2C1c1cccc(Br)c1 (configuration not stated)	none
CC(C)c1ccc(S(=O)(=O)c2ccc(NN)cc2)cc1	TIM10 inh 42, tim10-1 inh 44 (no result: Yeast superoxide) | tim10-1 confirm 34 | tim10 confirm 31
CC(=O)OC1CCC2(C)C(=CCC3C2CCC2(C)C3CC3OC4(CCC(C)CN4)C(C)C32)C1 (configuration not stated)	TIM10 inh 44, tim10-1 inh 41 (no result: Yeast superoxide) | tim10-1 confirm 34 | tim10 confirm inactive
CC(C)NC(=S)N/N=C/c1ccc(C(C)(C)C)cc1	TIM10 inh 44, tim10-1 inh 41 | tim10-1 confirm inactive | tim10 confirm 45
CC(=O)/C(=N\Nc1ccccc1)Sc1nnc(-c2ccccc2)n1-c1ccccc1	TIM10 inh 46, tim10-1 inh 44 | tim10-1 confirm inactive | tim10 confirm inactive
CCc1nccn1S(=O)(=O)c1ccccc1[N+](=O)[O-]	TIM10 inh 44, tim10-1 inh 50 | tim10-1 confirm 62 | tim10 confirm 57
O=C(/C=C/c1ccc(O)c([N+](=O)[O-])c1)c1ccc2ccccc2c1	none
COc1ccc(C(=O)Cc2nnc(C)s2)cc1	none
CCN(C[C@H]1N[C@@](C)(C(=O)OC)[C@H]2C(=O)N(C)C(=O)[C@@H]12)C(=O)Nc1ccc(Cl)cc1	none
O=C1c2cccc3c([N+](=O)[O-])ccc(c23)C(=O)N1c1ccc(Cl)cn1	TIM10 inh 74, tim10-1 inh 77 | tim10-1 confirm 66 | tim10 confirm 89
O=C(Cc1ccc(Br)c2ccccc12)N/N=C/c1ccccn1	TIM10 inh 40, tim10-1 inh 41 | tim10-1 confirm inactive | tim10 confirm 32
CCN(C(=O)CSc1nnc(SC)s1)c1c(N)n(Cc2ccccc2)c(=O)[nH]c1=O	none
CCOc1ccc2cc(/C=C/C(=O)c3ccco3)c(Cl)nc2c1	TIM10 inh 42, tim10-1 inh 49 | tim10-1 confirm 36 | tim10 confirm inactive
C/C(=N\NC(=O)c1nnn(-c2nonc2N)c1C(C)C)c1ccc2ccccc2c1	none
Cc1nc2ccc(NC(=O)c3ccc(Cl)c(NC(=O)c4cccs4)c3)cc2s1	none
CC(C)CCNc1nc2c(c(=O)n(Cc3cccc(F)c3)c(=O)n2C)n1C	TIM10 inh 46, tim10-1 inh 47 | tim10-1 confirm inactive | tim10 confirm 34
CC(C)(C)c1ccccc1NC(=S)NC1CCCCC1	TIM10 inh 45, tim10-1 inh 43 | tim10-1 confirm inactive | tim10 confirm 32
Cc1ccc(C)c(N2CCN(C(=O)C3CCN(c4nc(C)cc(C)n4)CC3)CC2)c1	none
Cc1cccc(/C=C/C(=O)c2ccc(NC3=NCCCS3)cc2)c1	TIM10 inh 66, tim10-1 inh 54 | tim10-1 confirm 50 | tim10 confirm 59
COc1ccc(/C=N/NC(=O)c2nc(-c3ccccc3)n(-c3ccccc3)n2)c(O)c1	none
COc1ccc(-c2cc(C(=O)N3CCN(c4ccccc4OC)CC3)no2)cc1	none
COC(=O)/C=C1\OC(c2ccccc2)=CC1=O	TIM10 inh 40, tim10-1 inh 42 | tim10-1 confirm inactive | tim10 confirm 32
COc1ccc(CNC(=S)NC2CCCC2)cc1	none

Assay outcomes: PubChem, several laboratories
